Data on nine molecules can be found in PubChem BioAssay (NCI).

A short description of assay [1]: NCI Yeast Anticancer Drug Screen. Data for the rad50 strain (AID 155).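 Note: 0% = growth of vehicle-only cultures of the same strain.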 The conditions noted are these: S. cerevisiae rad50 strain growth inhibition, hits give high values. Put shortly:
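Cells are treated with compound, grown, and their growth is then scored against vehicle-only cultures of the same repair-deficient yeast strain.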

Assay [2] in a line: NCI Yeast Anticancer Drug Screen. Data for the mec2-1 strain (AID 157). The following applies: S. cerevisiae mec2-1 strain, hits give high values. Put shortly:
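Each compound was tested on mec2-1 yeast, a strain altered in DNA damage repair or cell cycle control. Growth inhibition is reported relative to vehicle.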

Assay [3] in a line: NCI Yeast Anticancer Drug Screen. Data for the sgs1 mgt1 strain (AID 161).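 Note: 0% = growth of cultures given vehicle only.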 The conditions noted are these: S. cerevisiae sgs1 mgt1 strain, hits give high values. Summed up:
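Test agents were incubated with a DNA-repair-mutant yeast strain. Growth was then read and compared against vehicle-treated controls.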

A short description of assay [4]: NCI Yeast Anticancer Drug Screen. Data for the cln2 rad14 strain (AID 165).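 Note: 0% = growth equal to vehicle treated cultures.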 The following applies: S. cerevisiae cln2 rad14 strain, hits give high values. Put shortly: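 Test compounds were added to cln2 rad14 yeast cultures; inhibition of growth was then determined by comparison with vehicle treatment.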
A short description of assay [5]: NCI Yeast Anticancer Drug Screen. Data for the bub3 strain (AID 167). The following applies: S. cerevisiae bub3 mutant strain, hits give high values. Put shortly:
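Part of a panel of yeast mutants defective in DNA damage repair or cell cycle regulation. Each strain is grown with compound, and inhibition is calculated relative to solvent-treated cultures.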

Assay [6] in a line: NCI Yeast Anticancer Drug Screen. Data for the mlh1 rad18 strain (AID 175). The following applies: S. cerevisiae mlh1 rad18 strain growth inhibition, hits give high values. Summed up: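 Inhibition values reflect reduced growth of mutant yeast versus vehicle-treated controls following compound exposure; the mutations affect DNA damage repair.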
Where [7] appears, read: at 5.0 µM (retest, dose inferred, filed as 0.5).
Where [8] appears, read: at 50.0 µM (retest, dose inferred, filed as 5.0).

This is part of a sample that, as a whole, favours compounds with a hit. Of some 79,000 tested, about 15% had one in any assay. Unmarked numbers belong to inactive results. Activity calls are given as the source filed them. Cut-off read from the data, not from the text of the source: active = growth inhibition above about 70%; inactive = the rest.

As to `CC(C)=CCC(OC(=O)CC(C)C)C1=CC(=O)c2c(O)ccc(O)c2C1=O` (configuration not stated), the growth inhibition in assay [1] (setting [7]) is -1%; in assay [1] (setting [8]), 99% (active); in assay [1] (at 50.0 µM) it was 87.3% (active); in assay [2] (setting [7]), 1%; in assay [2] (setting [8]), 99% (active); in assay [2] (at 50.0 µM), 89.2% (active). For the same molecule, the growth inhibition in assay [3] (setting [7]) was 1%; in assay [3] (setting [8]), 99% (active); in assay [3] (at 50.0 µM) it was 89.7% (active); in assay [4] (setting [7]), -17%; in assay [4] (setting [8]), 99% (active); in assay [4] (at 50.0 µM) it was 82.2% (active). The growth inhibition in assay [5] (setting [7]) is 2%; in assay [5] (setting [8]), 99% (active); in assay [5] (at 50.0 µM), 86% (active); in assay [6] (setting [7]) it was 1%; in assay [6] (setting [8]), 99% (active); in assay [6] (at 50.0 µM), 87.4% (active).
`CC(=O)OC1COC(n2nnc(C#N)c2C#N)C(OC(C)=O)C1OC(C)=O` (configuration not stated): the growth inhibition in assay [1] (setting [7]) was 4%; in assay [1] (setting [8]), 9%; in assay [1] (at 50.0 µM), 93.7% (active); in assay [2] (setting [7]), -7%; in assay [2] (setting [8]), 2%; in assay [2] (at 50.0 µM), 82.4% (active). The growth inhibition is 1% in assay [3] (setting [7]); 4% in assay [3] (setting [8]); 94.7% (active) in assay [3] (at 50.0 µM); 3% in assay [4] (setting [7]); 4% in assay [4] (setting [8]); 83% (active) in assay [4] (at 50.0 µM). Besides, the growth inhibition is 1% in assay [5] (setting [7]); 4% in assay [5] (setting [8]); 89.3% (active) in assay [5] (at 50.0 µM); 0% in assay [6] (setting [7]); 27% in assay [6] (setting [8]); 91.8% (active) in assay [6] (at 50.0 µM).
For the molecule `Cc1c(O)c2c(c(O)c1Br)C(=O)C=CC2=O`, the growth inhibition in assay [1] (setting [7]) was 88% (active); in assay [1] (setting [8]), 96% (active); in assay [1] (at 50.0 µM) it was 70.8% (active); in assay [2] (setting [7]) it was 93% (active); in assay [2] (setting [8]), 98% (active); in assay [2] (at 50.0 µM), 90.5% (active). For the same molecule, the growth inhibition in assay [3] (setting [7]) was 74% (active); in assay [3] (setting [8]), 98% (active); in assay [3] (at 50.0 µM) it was 90.5% (active); in assay [4] (setting [7]), 49%; in assay [4] (setting [8]), 97% (active); in assay [4] (at 50.0 µM), 87.3% (active). Besides, the growth inhibition in assay [5] (setting [7]) was 98% (active); in assay [5] (setting [8]), 98% (active); in assay [5] (at 50.0 µM), 89.1% (active); in assay [6] (setting [7]) it was 96% (active); in assay [6] (setting [8]) it was 97% (active); in assay [6] (at 50.0 µM) it was 90.8% (active).
As for `Clc1ccc(CNc2ccc(Cl)c(Cl)c2)cc1`, the growth inhibition was 8% in assay [1] (setting [7]); 95% (active) in assay [1] (setting [8]); 97.8% (active) in assay [1] (at 50.0 µM); 36% in assay [2] (setting [7]); 97% (active) in assay [2] (setting [8]); 98.2% (active) in assay [2] (at 50.0 µM). The growth inhibition in assay [3] (setting [7]) was 11%; in assay [3] (setting [8]) it was 97% (active); in assay [3] (at 50.0 µM), 98.2% (active); in assay [4] (setting [7]), -10%; in assay [4] (setting [8]) it was 91% (active); in assay [4] (at 50.0 µM), 97.7% (active). Also, the growth inhibition is 2% in assay [5] (setting [7]); 96% (active) in assay [5] (setting [8]); 97.5% (active) in assay [5] (at 50.0 µM); 15% in assay [6] (setting [7]); 95% (active) in assay [6] (setting [8]); 97% (active) in assay [6] (at 50.0 µM).
In the case of `C/C(=N\NC(=O)C[n+]1ccccc1)c1sc(-c2nc(C)c(/C(C)=N/NC(=O)C[n+]3ccccc3)s2)nc1C`, the growth inhibition in assay [1] (setting [7]) was 95% (active); in assay [1] (setting [8]), 97% (active); in assay [1] (at 50.0 µM) it was 97.2% (active); in assay [2] (setting [7]), 97% (active); in assay [2] (setting [8]), 99% (active); in assay [2] (at 50.0 µM) it was 96.8% (active). In addition, the growth inhibition in assay [3] (setting [7]) is 98% (active); in assay [3] (setting [8]), 97% (active); in assay [3] (at 50.0 µM), 96.9% (active); in assay [4] (setting [7]), 92% (active); in assay [4] (setting [8]), 97% (active); in assay [4] (at 50.0 µM) it was 93% (active). Further, the growth inhibition in assay [5] (setting [7]) is 95% (active); in assay [5] (setting [8]), 97% (active); in assay [5] (at 50.0 µM), 96.8% (active); in assay [6] (setting [7]), 93% (active); in assay [6] (setting [8]) it was 98% (active); in assay [6] (at 50.0 µM) it was 96.4% (active).
With `Clc1ccc(CN2COc3c(ccc4ccccc34)C2)cc1`, the growth inhibition was 10% in assay [1] (setting [7]); 78% (active) in assay [1] (setting [8]); 88.8% (active) in assay [1] (at 50.0 µM); 3% in assay [2] (setting [7]); 43% in assay [2] (setting [8]); 59.8% in assay [2] (at 50.0 µM). Further, the growth inhibition in assay [3] (setting [7]) is 13%; in assay [3] (setting [8]) it was 97% (active); in assay [3] (at 50.0 µM), 83.2% (active); in assay [4] (setting [7]), 0%; in assay [4] (setting [8]) it was 85% (active); in assay [4] (at 50.0 µM) it was 61.1%. The growth inhibition in assay [5] (setting [7]) is -4%; in assay [5] (setting [8]) it was 96% (active); in assay [5] (at 50.0 µM), 89.9% (active); in assay [6] (setting [7]) it was 1%; in assay [6] (setting [8]), 96% (active); in assay [6] (at 50.0 µM) it was 59%.
On to `CC(C)c1ccc(O)c(O)c(=O)c1` (tested in a mixture with another compound), for which the growth inhibition in assay [1] (setting [7]) was 99% (active); in assay [1] (setting [8]), 100% (active); in assay [1] (at 50.0 µM), 99.5% (active); in assay [2] (setting [7]), 100% (active); in assay [2] (setting [8]) it was 100% (active); in assay [2] (at 50.0 µM) it was 99.7% (active). Moreover, the growth inhibition was 99% (active) in assay [3] (setting [7]); 99% (active) in assay [3] (setting [8]); 99.5% (active) in assay [3] (at 50.0 µM); 97% (active) in assay [4] (setting [7]); 99% (active) in assay [4] (setting [8]); 99.1% (active) in assay [4] (at 50.0 µM). In addition, the growth inhibition in assay [5] (setting [7]) is 99% (active); in assay [5] (setting [8]), 100% (active); in assay [5] (at 50.0 µM), 99.3% (active); in assay [6] (setting [7]) it was 99% (active); in assay [6] (setting [8]) it was 99% (active); in assay [6] (at 50.0 µM) it was 99.3% (active).
As to `O=c1c2cc3c(cc2c2cccc4c2n1CCC4)OCO3`, the growth inhibition in assay [1] (setting [7]) is -1%; in assay [1] (setting [8]), 44%; in assay [1] (at 50.0 µM), 71.2% (active); in assay [2] (setting [7]) it was 0%; in assay [2] (setting [8]), 12%; in assay [2] (at 50.0 µM) it was 23.4%. Further, the growth inhibition in assay [3] (setting [7]) was -4%; in assay [3] (setting [8]), 13%; in assay [3] (at 50.0 µM), 25.4%; in assay [4] (setting [7]), -3%; in assay [4] (setting [8]), 6%; in assay [4] (at 50.0 µM), 42.4%. Moreover, the growth inhibition in assay [5] (setting [7]) was 2%; in assay [5] (setting [8]), 31%; in assay [5] (at 50.0 µM) it was 20.4%; in assay [6] (setting [7]) it was -2%; in assay [6] (setting [8]) it was 15%; in assay [6] (at 50.0 µM), 53.7%.
As to `CSc1cc(-c2cc3ccccc3o2)oc(=O)c1C#N`, the growth inhibition in assay [1] (setting [7]) was 6%; in assay [1] (setting [8]), -8%; in assay [1] (at 50.0 µM) it was -1.6%; in assay [2] (setting [7]) it was -1%; in assay [2] (setting [8]) it was -10%; in assay [2] (at 50.0 µM), -6.6%. Moreover, the growth inhibition is 3% in assay [3] (setting [7]); -11% in assay [3] (setting [8]); -24.4% in assay [3] (at 50.0 µM); -9% in assay [4] (setting [7]); -6% in assay [4] (setting [8]); -4.5% in assay [4] (at 50.0 µM). The growth inhibition was -5% in assay [5] (setting [7]); -8% in assay [5] (setting [8]); 40.1% in assay [5] (at 50.0 µM); -4% in assay [6] (setting [7]); -11% in assay [6] (setting [8]); -23.9% in assay [6] (at 50.0 µM).
